Reference: the supplement of paper PMC11732987, “Enantioselective OTUD7B fragment discovery through chemoproteomics screening and high-throughput optimisation” (Communications Chemistry, 2025)

How the values were obtained:
Assay in all cases: log2 ratio of Biotin-Ahx-Ub-VS probe labelling (fragment/DMSO); higher = less target engagement (more negative = stronger competition), active = hit call of the paper (q ≤ 0.05, log2 ratio ≤ -1)
Details in all cases: compound concentration: 200 uM; treatment time: 3 h
USP42 = target: T1, USP42 (UniProt Q9H9J4)
T1 sequence (whole entry): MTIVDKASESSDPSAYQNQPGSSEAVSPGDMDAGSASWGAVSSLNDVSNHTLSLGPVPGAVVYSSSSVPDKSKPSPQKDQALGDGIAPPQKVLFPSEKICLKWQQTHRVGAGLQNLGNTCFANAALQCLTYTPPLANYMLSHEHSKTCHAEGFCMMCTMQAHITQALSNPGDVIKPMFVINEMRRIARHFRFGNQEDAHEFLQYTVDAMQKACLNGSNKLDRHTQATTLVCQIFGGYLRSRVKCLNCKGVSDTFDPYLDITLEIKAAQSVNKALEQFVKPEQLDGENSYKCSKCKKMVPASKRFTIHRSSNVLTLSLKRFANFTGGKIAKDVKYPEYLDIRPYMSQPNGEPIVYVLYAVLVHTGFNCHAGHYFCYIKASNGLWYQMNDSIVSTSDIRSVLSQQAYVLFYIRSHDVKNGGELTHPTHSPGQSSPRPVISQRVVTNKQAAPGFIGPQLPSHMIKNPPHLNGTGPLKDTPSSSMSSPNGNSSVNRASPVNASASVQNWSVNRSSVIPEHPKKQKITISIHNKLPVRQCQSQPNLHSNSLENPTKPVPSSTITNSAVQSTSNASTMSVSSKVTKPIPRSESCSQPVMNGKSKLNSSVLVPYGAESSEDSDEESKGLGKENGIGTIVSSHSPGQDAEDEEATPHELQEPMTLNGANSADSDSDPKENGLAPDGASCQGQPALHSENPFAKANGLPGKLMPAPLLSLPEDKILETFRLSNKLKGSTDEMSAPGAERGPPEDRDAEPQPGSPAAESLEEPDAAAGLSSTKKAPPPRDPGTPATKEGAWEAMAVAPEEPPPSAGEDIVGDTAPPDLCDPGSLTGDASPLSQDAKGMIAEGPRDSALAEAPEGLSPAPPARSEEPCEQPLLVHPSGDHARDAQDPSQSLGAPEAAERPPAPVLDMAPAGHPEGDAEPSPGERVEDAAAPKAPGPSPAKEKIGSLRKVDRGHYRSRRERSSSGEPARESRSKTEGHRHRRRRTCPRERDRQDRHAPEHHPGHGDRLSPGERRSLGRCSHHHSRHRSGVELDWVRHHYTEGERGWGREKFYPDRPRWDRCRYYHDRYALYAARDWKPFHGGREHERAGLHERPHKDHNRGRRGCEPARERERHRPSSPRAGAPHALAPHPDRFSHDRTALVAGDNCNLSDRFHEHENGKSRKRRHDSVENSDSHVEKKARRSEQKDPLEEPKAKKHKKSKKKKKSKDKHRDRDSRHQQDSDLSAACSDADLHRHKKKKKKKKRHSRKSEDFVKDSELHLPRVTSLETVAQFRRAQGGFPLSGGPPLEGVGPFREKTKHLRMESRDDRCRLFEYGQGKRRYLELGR
Method in brief: (§1)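 Global-median-normalised Spectronaut label-free quantities were compared by unpaired t-test, and values are average log2 ratios of fragment over vehicle. Only proteins with ≥2 unique peptides were used. HEK293T lysate (495 µg per sample) was treated in triplicate with fragment at 200 µM or vehicle for 3 h and then with Biotin-Ahx-Ub-VS at 0.5 µM final for 1 h. Labelled DUBs were then NeutrAvidin-enriched, digested with LysC and trypsin, and run by diaPASEF LC-MS/MS.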

USP46 = USP46 (UniProt P62068)
USP46, sequence (P62068 whole entry): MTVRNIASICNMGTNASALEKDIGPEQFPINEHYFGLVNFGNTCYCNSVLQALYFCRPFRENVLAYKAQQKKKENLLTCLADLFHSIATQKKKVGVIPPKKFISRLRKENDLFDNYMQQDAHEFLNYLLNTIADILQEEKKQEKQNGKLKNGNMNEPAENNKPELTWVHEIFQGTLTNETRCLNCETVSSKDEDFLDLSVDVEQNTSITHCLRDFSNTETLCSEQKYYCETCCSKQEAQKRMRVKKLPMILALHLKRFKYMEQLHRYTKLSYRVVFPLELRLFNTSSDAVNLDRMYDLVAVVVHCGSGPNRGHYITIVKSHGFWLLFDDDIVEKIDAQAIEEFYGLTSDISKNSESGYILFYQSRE
Method in brief: as §1

USP47 = target: T2, USP47 (UniProt Q96K76)
T2 sequence (whole entry): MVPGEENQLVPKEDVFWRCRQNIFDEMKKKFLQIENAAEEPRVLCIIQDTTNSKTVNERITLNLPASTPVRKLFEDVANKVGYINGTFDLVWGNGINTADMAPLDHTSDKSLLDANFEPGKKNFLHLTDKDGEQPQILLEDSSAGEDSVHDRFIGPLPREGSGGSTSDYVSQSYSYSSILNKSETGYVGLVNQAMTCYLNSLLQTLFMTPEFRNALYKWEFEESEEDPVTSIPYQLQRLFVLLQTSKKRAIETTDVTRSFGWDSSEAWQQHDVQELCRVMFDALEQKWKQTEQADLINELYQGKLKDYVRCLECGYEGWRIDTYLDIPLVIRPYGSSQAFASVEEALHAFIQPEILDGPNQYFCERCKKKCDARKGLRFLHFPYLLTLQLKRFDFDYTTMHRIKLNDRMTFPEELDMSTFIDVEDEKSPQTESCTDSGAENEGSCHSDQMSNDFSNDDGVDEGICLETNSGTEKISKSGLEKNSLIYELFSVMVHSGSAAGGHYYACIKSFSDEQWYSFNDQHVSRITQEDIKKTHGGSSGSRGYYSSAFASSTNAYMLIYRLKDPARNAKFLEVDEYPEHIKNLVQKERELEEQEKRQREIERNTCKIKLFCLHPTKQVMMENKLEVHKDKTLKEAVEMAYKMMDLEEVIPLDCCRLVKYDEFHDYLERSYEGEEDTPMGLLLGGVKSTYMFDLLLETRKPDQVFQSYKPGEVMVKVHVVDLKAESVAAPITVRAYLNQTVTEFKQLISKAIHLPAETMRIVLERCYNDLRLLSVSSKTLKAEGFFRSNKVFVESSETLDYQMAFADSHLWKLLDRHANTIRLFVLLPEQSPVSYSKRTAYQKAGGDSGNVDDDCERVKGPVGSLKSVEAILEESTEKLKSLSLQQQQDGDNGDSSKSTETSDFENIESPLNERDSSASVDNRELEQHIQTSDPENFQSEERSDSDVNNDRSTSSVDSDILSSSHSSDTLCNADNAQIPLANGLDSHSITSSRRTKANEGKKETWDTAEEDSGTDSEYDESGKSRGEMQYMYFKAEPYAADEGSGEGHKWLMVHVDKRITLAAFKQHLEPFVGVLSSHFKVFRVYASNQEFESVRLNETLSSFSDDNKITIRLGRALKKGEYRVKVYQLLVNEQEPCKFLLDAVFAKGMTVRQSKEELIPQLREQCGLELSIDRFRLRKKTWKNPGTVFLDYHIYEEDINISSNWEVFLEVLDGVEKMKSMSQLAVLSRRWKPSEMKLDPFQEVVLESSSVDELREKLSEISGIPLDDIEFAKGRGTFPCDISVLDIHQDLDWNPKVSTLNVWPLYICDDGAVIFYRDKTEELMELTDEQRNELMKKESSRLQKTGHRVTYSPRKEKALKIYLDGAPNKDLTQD
Method in brief: as §1

USP48 = target: T3, USP48 (UniProt Q86UV5)
T3 sequence (whole entry): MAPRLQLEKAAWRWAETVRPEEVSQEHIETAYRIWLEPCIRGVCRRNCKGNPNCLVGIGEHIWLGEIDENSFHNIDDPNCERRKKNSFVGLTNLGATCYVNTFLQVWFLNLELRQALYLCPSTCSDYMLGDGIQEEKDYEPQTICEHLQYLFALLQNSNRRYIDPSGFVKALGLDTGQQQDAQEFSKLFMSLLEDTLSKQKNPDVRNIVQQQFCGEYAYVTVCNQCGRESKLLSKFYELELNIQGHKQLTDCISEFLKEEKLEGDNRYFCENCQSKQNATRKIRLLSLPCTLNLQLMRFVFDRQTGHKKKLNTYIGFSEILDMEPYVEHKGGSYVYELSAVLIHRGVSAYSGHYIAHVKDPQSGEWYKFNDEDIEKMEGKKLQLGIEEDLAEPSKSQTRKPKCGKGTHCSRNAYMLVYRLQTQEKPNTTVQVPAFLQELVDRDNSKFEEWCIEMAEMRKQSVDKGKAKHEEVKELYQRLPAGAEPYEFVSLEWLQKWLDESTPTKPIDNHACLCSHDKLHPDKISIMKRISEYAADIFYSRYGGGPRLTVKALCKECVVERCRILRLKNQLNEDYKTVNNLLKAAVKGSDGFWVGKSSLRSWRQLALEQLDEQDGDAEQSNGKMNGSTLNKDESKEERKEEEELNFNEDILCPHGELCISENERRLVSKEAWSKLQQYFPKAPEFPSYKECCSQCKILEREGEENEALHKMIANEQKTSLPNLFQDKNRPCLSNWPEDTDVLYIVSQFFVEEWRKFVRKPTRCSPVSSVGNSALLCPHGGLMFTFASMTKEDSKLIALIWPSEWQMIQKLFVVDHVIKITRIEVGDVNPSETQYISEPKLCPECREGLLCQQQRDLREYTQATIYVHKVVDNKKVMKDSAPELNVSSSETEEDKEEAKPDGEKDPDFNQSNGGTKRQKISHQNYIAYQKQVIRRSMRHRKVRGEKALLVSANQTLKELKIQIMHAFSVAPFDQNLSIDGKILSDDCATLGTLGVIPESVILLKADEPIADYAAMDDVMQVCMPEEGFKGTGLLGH
Method in brief: as §1

USP5 = target: T4, USP5 (UniProt P45974)
T4 sequence (whole entry): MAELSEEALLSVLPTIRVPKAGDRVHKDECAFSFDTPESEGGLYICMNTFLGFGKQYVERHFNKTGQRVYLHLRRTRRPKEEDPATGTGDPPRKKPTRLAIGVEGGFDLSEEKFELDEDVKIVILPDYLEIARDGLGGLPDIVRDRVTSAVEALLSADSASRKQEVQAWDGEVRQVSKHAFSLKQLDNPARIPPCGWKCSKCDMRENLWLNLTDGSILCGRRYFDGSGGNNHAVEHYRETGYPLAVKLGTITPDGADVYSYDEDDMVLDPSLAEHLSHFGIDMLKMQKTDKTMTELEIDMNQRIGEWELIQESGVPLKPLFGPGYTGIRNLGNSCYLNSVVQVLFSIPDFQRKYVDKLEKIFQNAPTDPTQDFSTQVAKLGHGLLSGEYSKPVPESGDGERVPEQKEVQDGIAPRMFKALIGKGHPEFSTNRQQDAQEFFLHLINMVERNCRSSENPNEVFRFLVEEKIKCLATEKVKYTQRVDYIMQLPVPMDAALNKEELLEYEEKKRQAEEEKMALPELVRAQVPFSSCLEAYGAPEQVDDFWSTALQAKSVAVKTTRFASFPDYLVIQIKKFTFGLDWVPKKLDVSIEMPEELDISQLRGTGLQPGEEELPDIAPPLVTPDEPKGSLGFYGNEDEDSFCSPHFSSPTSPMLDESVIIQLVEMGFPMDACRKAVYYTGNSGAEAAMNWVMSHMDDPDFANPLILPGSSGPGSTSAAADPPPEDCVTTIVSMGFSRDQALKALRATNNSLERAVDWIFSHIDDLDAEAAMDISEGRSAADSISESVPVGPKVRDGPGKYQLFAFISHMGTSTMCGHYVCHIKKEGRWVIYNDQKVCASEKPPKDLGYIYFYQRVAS
Method in brief: as §1

USP54 = USP54 (UniProt Q70EL1)
Method in brief: as §1

USP7 = USP7 (UniProt Q93009)
USP7, sequence (Q93009 whole entry, looked up): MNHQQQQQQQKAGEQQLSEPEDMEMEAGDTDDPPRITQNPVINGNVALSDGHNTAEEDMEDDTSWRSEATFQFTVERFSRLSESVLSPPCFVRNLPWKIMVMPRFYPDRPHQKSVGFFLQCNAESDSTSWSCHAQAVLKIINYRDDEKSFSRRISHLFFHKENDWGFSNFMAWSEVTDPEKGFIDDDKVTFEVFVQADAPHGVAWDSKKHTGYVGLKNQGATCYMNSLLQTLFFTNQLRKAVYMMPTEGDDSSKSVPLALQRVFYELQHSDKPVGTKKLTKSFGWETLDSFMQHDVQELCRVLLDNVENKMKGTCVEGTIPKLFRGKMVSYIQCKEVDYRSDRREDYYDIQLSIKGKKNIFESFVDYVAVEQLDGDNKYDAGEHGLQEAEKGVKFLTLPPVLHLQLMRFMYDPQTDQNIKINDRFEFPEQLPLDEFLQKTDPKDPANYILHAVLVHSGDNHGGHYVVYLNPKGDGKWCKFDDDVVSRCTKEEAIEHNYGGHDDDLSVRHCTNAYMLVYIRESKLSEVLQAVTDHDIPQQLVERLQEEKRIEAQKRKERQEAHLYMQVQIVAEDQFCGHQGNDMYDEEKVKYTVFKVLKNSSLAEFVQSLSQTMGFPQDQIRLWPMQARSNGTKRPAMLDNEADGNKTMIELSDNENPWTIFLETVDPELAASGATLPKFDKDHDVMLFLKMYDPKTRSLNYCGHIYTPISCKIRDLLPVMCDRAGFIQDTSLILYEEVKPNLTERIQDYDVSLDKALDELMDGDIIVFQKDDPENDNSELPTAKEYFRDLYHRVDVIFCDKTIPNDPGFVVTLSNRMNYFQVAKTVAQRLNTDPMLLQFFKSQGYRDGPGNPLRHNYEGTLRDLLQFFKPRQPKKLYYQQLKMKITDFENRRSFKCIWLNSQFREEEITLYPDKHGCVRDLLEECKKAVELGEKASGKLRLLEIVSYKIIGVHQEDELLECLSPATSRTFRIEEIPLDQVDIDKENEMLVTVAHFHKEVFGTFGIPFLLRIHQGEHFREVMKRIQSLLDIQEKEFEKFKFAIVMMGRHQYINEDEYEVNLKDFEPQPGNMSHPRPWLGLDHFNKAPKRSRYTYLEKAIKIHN
Method in brief: as §1

USP8 = target: T5, USP8 (UniProt P40818)
T5 sequence (whole entry): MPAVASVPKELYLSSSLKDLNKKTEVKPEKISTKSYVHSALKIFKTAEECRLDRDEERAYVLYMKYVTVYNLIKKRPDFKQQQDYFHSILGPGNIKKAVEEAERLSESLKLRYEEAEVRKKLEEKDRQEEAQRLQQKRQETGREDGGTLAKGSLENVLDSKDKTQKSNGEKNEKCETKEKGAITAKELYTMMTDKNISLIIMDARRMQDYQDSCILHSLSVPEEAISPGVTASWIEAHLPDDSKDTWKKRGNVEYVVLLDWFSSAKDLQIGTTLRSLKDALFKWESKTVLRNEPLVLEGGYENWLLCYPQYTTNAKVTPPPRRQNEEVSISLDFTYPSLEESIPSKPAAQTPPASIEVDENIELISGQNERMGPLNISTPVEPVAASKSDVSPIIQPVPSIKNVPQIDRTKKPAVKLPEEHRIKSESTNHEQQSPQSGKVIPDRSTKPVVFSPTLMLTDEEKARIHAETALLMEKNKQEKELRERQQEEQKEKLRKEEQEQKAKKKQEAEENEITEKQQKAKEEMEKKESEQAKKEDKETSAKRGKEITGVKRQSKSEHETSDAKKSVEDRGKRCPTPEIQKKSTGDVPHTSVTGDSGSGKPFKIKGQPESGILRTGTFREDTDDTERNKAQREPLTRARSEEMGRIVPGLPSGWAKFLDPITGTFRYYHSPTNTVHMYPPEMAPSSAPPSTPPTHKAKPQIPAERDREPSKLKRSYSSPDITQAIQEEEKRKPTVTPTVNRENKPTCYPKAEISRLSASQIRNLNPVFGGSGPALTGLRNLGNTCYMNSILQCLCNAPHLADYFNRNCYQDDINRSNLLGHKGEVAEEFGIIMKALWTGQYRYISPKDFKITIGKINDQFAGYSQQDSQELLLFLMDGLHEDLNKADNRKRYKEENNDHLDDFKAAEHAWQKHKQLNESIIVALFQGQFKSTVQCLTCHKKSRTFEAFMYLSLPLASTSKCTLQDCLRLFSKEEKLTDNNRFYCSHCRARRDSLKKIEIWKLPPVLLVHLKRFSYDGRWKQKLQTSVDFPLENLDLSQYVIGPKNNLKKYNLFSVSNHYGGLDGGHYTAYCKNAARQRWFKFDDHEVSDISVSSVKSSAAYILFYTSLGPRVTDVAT
Method in brief: as §1

USP9X = USP9X (UniProt Q93008)
USP9X, sequence (Q93008 whole entry): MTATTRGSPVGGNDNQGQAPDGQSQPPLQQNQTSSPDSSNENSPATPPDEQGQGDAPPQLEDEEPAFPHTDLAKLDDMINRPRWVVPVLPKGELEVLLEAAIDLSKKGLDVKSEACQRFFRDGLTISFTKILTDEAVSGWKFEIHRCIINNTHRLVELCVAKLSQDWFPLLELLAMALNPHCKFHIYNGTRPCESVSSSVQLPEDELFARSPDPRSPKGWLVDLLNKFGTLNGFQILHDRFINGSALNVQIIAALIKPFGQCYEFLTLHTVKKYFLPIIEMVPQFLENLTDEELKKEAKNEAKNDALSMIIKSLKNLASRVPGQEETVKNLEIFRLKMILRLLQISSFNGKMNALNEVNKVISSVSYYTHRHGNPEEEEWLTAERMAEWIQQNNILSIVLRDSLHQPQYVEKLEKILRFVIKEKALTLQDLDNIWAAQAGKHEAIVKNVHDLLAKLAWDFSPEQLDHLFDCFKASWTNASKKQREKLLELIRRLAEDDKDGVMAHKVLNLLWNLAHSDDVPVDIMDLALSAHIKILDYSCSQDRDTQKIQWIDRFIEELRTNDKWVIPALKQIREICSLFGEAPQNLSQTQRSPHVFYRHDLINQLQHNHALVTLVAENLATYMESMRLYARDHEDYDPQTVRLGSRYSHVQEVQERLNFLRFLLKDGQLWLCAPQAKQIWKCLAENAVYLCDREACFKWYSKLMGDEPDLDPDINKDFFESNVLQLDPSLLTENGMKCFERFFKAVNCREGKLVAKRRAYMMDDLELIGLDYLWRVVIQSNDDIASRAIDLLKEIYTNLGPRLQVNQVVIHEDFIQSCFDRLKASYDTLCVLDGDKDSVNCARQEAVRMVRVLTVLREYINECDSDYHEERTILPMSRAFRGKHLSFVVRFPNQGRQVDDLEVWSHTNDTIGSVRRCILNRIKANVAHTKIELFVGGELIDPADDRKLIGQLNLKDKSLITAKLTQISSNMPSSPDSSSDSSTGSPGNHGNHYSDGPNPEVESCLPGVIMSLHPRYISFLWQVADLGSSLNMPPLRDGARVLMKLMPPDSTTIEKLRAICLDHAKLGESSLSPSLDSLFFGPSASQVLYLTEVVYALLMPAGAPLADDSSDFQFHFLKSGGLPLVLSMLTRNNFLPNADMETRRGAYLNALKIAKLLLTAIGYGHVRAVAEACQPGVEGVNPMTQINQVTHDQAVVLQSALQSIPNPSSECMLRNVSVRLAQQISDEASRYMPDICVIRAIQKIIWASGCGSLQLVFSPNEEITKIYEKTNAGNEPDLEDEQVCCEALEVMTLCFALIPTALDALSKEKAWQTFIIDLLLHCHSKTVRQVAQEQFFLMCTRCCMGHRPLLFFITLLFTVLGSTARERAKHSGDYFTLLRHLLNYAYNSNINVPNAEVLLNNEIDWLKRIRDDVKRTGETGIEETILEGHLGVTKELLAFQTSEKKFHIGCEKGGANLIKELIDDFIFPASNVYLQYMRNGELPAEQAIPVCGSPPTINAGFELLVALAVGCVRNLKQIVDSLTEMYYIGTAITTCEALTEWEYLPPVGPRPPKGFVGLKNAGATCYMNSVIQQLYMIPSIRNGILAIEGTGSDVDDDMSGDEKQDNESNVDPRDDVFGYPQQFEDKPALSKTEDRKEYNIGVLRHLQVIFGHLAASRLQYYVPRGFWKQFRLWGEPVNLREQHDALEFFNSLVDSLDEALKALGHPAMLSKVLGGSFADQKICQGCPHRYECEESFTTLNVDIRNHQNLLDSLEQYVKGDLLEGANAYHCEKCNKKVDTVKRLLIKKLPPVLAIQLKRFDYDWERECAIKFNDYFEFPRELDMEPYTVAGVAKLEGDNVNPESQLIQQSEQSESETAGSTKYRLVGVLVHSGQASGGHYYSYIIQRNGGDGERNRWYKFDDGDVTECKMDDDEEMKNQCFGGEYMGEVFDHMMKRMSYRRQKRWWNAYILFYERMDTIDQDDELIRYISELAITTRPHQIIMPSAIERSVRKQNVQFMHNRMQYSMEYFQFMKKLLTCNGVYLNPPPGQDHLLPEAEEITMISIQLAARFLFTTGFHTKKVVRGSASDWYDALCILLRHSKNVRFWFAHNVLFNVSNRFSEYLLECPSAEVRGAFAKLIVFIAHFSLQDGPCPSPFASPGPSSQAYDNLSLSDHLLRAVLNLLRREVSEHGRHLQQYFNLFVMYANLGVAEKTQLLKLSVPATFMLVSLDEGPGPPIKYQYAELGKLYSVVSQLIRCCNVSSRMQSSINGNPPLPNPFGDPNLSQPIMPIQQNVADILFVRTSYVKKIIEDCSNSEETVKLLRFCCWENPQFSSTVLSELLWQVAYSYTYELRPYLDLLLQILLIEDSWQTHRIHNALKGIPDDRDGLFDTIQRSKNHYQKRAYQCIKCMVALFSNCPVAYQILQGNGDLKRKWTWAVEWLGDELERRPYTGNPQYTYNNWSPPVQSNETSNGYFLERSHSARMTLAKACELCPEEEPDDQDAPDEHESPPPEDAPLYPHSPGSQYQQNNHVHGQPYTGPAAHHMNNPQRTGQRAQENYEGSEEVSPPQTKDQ
Method in brief: as §1

UniProt O00487 = target: UniProt O00487
UniProt O00487, sequence (O00487 whole entry): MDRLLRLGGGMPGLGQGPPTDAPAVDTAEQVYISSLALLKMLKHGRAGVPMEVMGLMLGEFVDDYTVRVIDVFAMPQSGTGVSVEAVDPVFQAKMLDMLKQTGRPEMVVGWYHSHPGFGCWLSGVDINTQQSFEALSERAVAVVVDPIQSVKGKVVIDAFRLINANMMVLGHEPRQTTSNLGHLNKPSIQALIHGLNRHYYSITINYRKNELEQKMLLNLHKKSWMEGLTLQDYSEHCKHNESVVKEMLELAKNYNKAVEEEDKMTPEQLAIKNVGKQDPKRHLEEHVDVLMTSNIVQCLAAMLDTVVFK
Method in brief: as §1

Measured: log2 ratio of Biotin-Ahx-Ub-VS probe labelling

Cc1cccc(NC(=O)[C@@H]2CCCN2C(=O)CCl)n1
inactive: USP42 0.315 | USP46 -0.247 | USP47 -0.448 | USP48 -0.474 | USP5 0.305 | USP54 0.236 | USP7 -0.502 | USP8 -0.358 | USP9X -0.337 | UniProt O00487 -0.177

O=C(CCl)Nc1nnc(CC(F)(F)F)o1
inactive: USP42 -0.117 | USP46 0.083 | USP47 0.172 | USP48 -0.236 | USP5 0.0095 | USP54 0.782 | USP7 -0.136 | USP8 -0.263 | USP9X -0.134 | UniProt O00487 -0.296

Cl.O=C(CCl)N1CCN(Cc2ccccc2)CC1
inactive: USP42 0.128 | USP46 -0.101 | USP47 -0.389 | USP48 -0.499 | USP5 -0.052 | USP54 0.13 | USP7 -0.607 | USP8 -0.333 | USP9X -0.369 | UniProt O00487 -0.299

CS(=O)(=O)c1ccc(CNC(=O)CCl)cc1
inactive: USP42 0.283 | USP46 -0.122 | USP47 -0.0551 | USP48 -0.0444 | USP5 -0.111 | USP54 0.392 | USP7 -0.145 | USP8 -0.0148 | USP9X -0.103 | UniProt O00487 -0.101
